The target in one experiment is MAP kinase-activated protein kinase 3 (Homo sapiens) (UniProt Q16644). The conditions noted are these: at 1 µM.
Chain of Serine/threonine-protein kinase MARK1 (Homo sapiens) (Q9P0L2 whole entry, looked up): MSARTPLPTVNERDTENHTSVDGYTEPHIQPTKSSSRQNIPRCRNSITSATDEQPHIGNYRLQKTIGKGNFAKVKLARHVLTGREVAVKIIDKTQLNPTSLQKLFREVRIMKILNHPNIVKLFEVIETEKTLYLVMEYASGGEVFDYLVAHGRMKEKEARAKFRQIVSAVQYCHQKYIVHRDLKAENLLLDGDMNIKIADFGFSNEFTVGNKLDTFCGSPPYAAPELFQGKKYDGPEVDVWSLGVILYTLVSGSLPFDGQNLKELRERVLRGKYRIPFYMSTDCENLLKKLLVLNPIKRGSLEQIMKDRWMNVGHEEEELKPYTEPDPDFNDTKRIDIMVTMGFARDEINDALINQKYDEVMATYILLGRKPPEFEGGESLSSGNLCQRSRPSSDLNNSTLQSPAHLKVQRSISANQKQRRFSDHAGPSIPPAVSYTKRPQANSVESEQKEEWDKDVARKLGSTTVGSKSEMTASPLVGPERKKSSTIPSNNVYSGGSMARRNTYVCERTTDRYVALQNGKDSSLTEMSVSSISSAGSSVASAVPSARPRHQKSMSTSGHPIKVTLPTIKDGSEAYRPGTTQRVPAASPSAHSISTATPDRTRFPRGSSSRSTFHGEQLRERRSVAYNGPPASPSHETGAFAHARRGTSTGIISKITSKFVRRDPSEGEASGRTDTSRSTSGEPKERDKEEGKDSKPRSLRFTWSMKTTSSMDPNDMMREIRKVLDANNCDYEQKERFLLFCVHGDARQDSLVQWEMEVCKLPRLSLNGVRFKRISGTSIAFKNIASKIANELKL
Chain of MAP kinase-activated protein kinase 3 (Homo sapiens) (Q16644 whole entry, looked up): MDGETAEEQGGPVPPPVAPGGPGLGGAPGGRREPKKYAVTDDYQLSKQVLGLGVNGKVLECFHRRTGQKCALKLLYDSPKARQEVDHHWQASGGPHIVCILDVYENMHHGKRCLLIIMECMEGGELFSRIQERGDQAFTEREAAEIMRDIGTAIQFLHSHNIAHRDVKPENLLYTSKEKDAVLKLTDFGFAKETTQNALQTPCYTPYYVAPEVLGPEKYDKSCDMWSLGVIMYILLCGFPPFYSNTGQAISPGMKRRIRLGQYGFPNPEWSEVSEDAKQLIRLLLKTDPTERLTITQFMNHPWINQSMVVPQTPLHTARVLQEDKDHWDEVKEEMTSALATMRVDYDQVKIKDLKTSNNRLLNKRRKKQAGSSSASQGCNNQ
One may read the inhibition as the relative decrease from the control value, in per cent. With `CCn1c(-c2nonc2N)nc2c(C#CCN)ncc(OCCCN)c21`, the inhibition was -0.66%.
`NS(=O)(=O)c1ccc(N/C=C2\C(=O)Nc3ccc4ncsc4c32)cc1`: the inhibition stood at 10.4%.
For `COc1cc(C=NNc2ncnc3c2cnn3Cc2ccccc2)ccc1O`, the inhibition is -1.92%.
Still for that read-out and setting: next, `Fc1ccc(-c2ncn(C3CCNCC3)c2-c2ccnc(Oc3ccccc3)n2)cc1`: 33.4%; `COc1cc2c(cc1Nc1nc(Nc3ccsc3C(N)=O)c3cc[nH]c3n1)N(C(=O)CN(C)C)CCC2`: 6.01%.
With `COc1cccc(-n2ncc3c(N/N=C/c4ccncc4)ncnc32)c1`, the inhibition worked out at 4.56%.
Take `CCn1c(-c2nonc2N)nc2c(C#CC(C)(C)O)nc(O[C@@H](CN)c3ccccc3)cc21`: the inhibition was -0.47%.
In the case of `NC(=O)c1sc(-n2cnc3cc(C(F)(F)F)ccc32)cc1OCc1ccccc1Br`, the inhibition was -0.9%.
Still for that read-out and setting: with `NS(=O)(=O)c1ccc(-c2ccc3c(NC(=O)C4CC4)n[nH]c3c2)cc1` the figure was 2.69%.
For the compound `Nc1nonc1-c1nc2cnccc2n1C1CCCCC1`, the inhibition was -2.76%.
As for `Cc1cc(-c2ccco2)cc(C)c1/C=C/c1cncc(-c2nn[nH]n2)c1`, the inhibition came out at 1.25%.
Still for that read-out and setting: with `CCn1c(-c2nonc2N)nc2c(C#CC(C)(C)O)ncc(OC[C@@H]3CCCN3)c21` the figure was -0.82%; with `COc1cccc(COc2cc(-n3cnc4ccccc43)sc2C(N)=O)c1`, 3.61%.
On the same count and under the same terms, with `CCn1c(-c2nonc2N)nc2c(C#CC(C)(C)O)ncc(OCC3CCNCC3)c21` the figure was 1.31%.

A further experiment addresses Serine/threonine-protein kinase MARK1 (Homo sapiens) (UniProt Q9P0L2). The conditions noted are these: at 0.1 µM.
As to `CCn1c(-c2nonc2N)nc2c(C#CCN)ncc(OCCCN)c21`, the inhibition is 4.42%.
Regarding `NS(=O)(=O)c1ccc(N/C=C2\C(=O)Nc3ccc4ncsc4c32)cc1`, the inhibition worked out at 13.6%.
In the case of `COc1cc(C=NNc2ncnc3c2cnn3Cc2ccccc2)ccc1O`, the inhibition is -0.6%.
On to `Fc1ccc(-c2ncn(C3CCNCC3)c2-c2ccnc(Oc3ccccc3)n2)cc1`, for which the inhibition amounted to 0.45%.
On the same count and under the same terms, next, `COc1cc2c(cc1Nc1nc(Nc3ccsc3C(N)=O)c3cc[nH]c3n1)N(C(=O)CN(C)C)CCC2`: 2.48%; `COc1cccc(-n2ncc3c(N/N=C/c4ccncc4)ncnc32)c1`: 4.99%.
In the case of `CCn1c(-c2nonc2N)nc2c(C#CC(C)(C)O)nc(O[C@@H](CN)c3ccccc3)cc21`, the inhibition is 77.2%.
Turning to `NC(=O)c1sc(-n2cnc3cc(C(F)(F)F)ccc32)cc1OCc1ccccc1Br`, the inhibition amounted to 1.79%.
The same measure, in the same setting: with `NS(=O)(=O)c1ccc(-c2ccc3c(NC(=O)C4CC4)n[nH]c3c2)cc1` the figure was 1.75%; with `Nc1nonc1-c1nc2cnccc2n1C1CCCCC1`, 2.89%; with `Cc1cc(-c2ccco2)cc(C)c1/C=C/c1cncc(-c2nn[nH]n2)c1`, 1.07%.
With `CCn1c(-c2nonc2N)nc2c(C#CC(C)(C)O)ncc(OC[C@@H]3CCCN3)c21`, the inhibition was 13.8%.
Still for that read-out and setting: next, `COc1cccc(COc2cc(-n3cnc4ccccc43)sc2C(N)=O)c1`: 0.58%; `CCn1c(-c2nonc2N)nc2c(C#CC(C)(C)O)ncc(OCC3CCNCC3)c21`: 15.5%.

These data come from ChEMBL document CHEMBL1961873, “Compounds: GSK PKIS; Assays: Nanosyn kinase panel” (2012).
